Assay outcomes deposited in PubChem by Center for Chemical Genomics, University of Michigan.
Dicer inh: inhibitors of human Dicer processing of pre-microRNA. Q9UPY3. cat-ELCCA pre-miR-21 Dicer processing, chemiluminescence; stronger effect = higher value. z-score at 25 µM. 47,000 compounds, 6% hits; in the data active = z-score above about 3, passing the limit was not always enough;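 also: plate controls were vehicle for no effect and no enzyme for full effect; higher signal means more uncleaved substrate so more Dicer inhibition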
Target sequence (Q9UPY3 whole entry, looked up): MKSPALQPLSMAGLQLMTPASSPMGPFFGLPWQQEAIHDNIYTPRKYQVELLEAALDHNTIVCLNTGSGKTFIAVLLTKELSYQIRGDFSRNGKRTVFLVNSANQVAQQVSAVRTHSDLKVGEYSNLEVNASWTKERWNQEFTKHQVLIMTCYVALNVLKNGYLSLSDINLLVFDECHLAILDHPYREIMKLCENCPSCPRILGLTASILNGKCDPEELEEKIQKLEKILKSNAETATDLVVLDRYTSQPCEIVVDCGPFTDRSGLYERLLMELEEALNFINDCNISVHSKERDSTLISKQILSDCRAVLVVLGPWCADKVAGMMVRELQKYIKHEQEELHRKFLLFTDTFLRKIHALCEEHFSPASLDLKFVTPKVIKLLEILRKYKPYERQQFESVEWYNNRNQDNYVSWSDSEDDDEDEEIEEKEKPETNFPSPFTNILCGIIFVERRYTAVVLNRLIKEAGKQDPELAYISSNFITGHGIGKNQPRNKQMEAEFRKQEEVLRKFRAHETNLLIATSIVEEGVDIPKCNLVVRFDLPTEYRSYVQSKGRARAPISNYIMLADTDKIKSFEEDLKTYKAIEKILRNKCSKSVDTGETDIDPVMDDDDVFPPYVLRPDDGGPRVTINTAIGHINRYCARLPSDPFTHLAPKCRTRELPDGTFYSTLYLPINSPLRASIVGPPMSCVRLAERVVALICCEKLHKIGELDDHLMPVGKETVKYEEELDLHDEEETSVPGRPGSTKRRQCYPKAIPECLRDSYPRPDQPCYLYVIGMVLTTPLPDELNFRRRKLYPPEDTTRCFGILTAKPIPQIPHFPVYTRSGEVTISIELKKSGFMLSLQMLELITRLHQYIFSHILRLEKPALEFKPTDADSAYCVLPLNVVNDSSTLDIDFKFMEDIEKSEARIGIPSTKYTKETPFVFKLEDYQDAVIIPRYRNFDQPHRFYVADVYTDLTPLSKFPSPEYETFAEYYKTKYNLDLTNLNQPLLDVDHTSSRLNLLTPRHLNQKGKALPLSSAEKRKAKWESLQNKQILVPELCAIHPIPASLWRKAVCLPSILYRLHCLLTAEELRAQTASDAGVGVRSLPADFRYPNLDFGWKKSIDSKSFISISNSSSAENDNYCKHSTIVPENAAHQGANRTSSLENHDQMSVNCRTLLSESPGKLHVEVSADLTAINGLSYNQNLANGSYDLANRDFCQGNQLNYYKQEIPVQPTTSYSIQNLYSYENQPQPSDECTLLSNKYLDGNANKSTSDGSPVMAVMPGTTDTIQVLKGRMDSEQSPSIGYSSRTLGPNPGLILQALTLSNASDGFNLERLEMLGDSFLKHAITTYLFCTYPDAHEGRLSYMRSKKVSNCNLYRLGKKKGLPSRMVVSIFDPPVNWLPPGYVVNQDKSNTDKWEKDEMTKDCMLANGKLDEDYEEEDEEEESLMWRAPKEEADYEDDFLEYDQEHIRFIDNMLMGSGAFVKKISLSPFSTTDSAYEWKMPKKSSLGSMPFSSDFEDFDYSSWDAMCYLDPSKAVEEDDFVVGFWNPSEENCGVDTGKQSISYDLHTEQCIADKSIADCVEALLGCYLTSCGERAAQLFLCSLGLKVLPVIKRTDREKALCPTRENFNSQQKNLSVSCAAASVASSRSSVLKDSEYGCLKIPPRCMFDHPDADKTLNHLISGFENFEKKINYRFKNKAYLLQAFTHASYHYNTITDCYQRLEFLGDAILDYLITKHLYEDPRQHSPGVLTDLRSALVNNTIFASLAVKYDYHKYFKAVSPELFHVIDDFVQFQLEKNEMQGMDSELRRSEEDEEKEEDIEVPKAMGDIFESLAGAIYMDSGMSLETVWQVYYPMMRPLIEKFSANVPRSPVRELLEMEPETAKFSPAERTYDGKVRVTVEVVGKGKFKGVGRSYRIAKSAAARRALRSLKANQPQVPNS
* hit, by the source's call. This excerpt belongs to a sample that is enriched for hits.

SMILES | Dicer inh
CN1C(=O)c2cccc3cc([N+](=O)[O-])cc(c23)C1=O | 0.58
c1ccc(C2CC3CCCCC3CO2)cc1 (configuration not stated) | -0.57
CC(=O)Oc1ccc(C2C(C(=O)OCCc3ccccc3)=C(C)NC3=C2C(=O)CCC3)cc1 (configuration not stated) | 1.7
Cc1ccc2nc(-c3c(F)cccc3Cl)oc(=O)c2c1 | -0.77
c1ccc(-c2ccc(-c3csc(N4CCOCC4)n3)cc2)cc1 | 1.6
FC(F)(F)c1cc(-c2ccccc2)n[nH]1 | 0.31
CC(C)(C)C(=O)NC(=S)Nc1cccc(C(F)(F)F)c1 | -0.2
CCOC(=O)CSc1nc(NC)c2c3c(sc2n1)CCCC3 | 3.2*
COc1cc2c(cc1O[C@@H]1O[C@H](CO)[C@@H](O)[C@H](O)[C@H]1O)CCN1CC=C3C=C[C@@H](OC)CC321 (some centres not stated) | 0.16
O=C(Nc1cccc(NC(=O)c2c(F)cccc2F)n1)c1c(F)cccc1F | -0.22
COc1cc(C(C#N)NCc2ccccc2)cc(OC)c1OC (configuration not stated) | -1.2
CC(C)(C)c1ccc(-c2nnc(-c3cccc([N+](=O)[O-])c3)o2)cc1 | -0.2
Cc1cc(C)n2c(SC3CCCCC3NS(=O)(=O)c3ccc(Cl)cc3)nnc2n1 (configuration not stated) | 3.6*
CS/C(Nc1ccc(Cl)cc1)=C(/C#N)C(=O)c1cc(-c2ccccc2)c(C(F)(F)F)s1 | 1.3
O=S(=O)(Oc1cccc(C(F)(F)F)c1)c1sc(Br)cc1Br | 0.04
O=C(O)CCC(=O)Nc1ccc(C(=O)O)c(O)c1 | 6.1*
COc1ccc(/C=C2\CCc3ccccc3C2=O)cc1OCc1ccccc1 | 1
CCOC(=O)c1c(C)n(-c2cccc(Br)c2)c2ccc(O)cc12 | 6.5*
COCCOC(=O)c1c(C)oc2ccc(OCC(=O)c3ccc(Br)cc3)cc12 | -0.46
O=C(c1ccc2c(c1)CCO2)N1CCN(C(=O)c2ccc3c(c2)CCO3)CC1 | -0.49
CC1(C)CCC(=O)N(c2ccc(OC(F)(F)F)cc2)C1=O | 2
Cc1cc(N2C(=O)CC3(CCCC3)CC2=O)ccc1Br | 3.2*
COc1ccc(OCc2nc(C#N)c(N3CCC(C(N)=O)CC3)o2)cc1 | 1.2
CN(C)c1ccc(CNc2nc3ccccc3n2C)cc1 | -0.16
CC(C)Oc1cc(O)c2c(=O)c(-c3ccc(O)cc3)coc2c1 | 1.7
SMILES | Dicer inh
COc1ccc(-c2nnc(SCc3cccc4ccccc34)o2)cc1 | -0.09
Cc1ccccc1-c1nc2cc(N)ccc2o1 | 5.7
Cc1cc2n(n1)C(c1ccc3c(c1)OCO3)Nc1c(C)cccc1-2 (configuration not stated) | 3.1*
COc1cccc(C2C3=C(Nc4c2c(=O)[nH]c(=O)n4C)c2ccccc2C3=O)c1OC (configuration not stated) | 1.1
N#Cc1ccc(C2NC(=O)c3ccccc3N2)cc1 (configuration not stated) | -1.5
CCNc1nc(SCC(=O)OCC)nc2sc3c(c12)CCC(C)C3 (configuration not stated) | -1.1
COC(=O)c1sc2nc(-c3ccccc3)cc(-c3ccc(OC)cc3)c2c1N | -0.73
O=C1Nc2ccccc2/C1=C/c1ccc2c(c1)OCCO2 | -1.6
c1ccc2c(CC3=NCCN3)cccc2c1 | 2.7
COc1ccc(-c2nnc(SCc3ccc(Br)cc3)o2)cc1 | -0.79
CCOC(=O)c1sc(S(C)=O)c2c1CC(c1ccccc1)CC2=O (configuration not stated) | 1.6
CCOC(=O)c1sc(=S)n(-c2ccc(Cl)cc2)c1C | 0.39
COc1ccc(-c2c(-c3ccc(OC)c(OC)c3)c(C)n(C)c2C)cc1OC | -0.69
FC(F)(F)c1cccc(NNC(=S)Nc2ccccc2)c1 | -0.98
CC1=C(C(=O)OCCc2ccccc2)C(c2ccc(Br)cc2)C2=C(CCCC2=O)N1 (configuration not stated) | 2.2
COC(=O)C1=C(C)NC2=C(C(=O)CC(C)(C)C2)C1c1ccccn1 (configuration not stated) | 0.16
CN(C)CCCN(Cc1ccc2c(c1)OCO2)C(=O)NC1CCCCC1 | 4.7*
COc1ccc(Br)cc1C1Nc2ccc(C)cc2-c2cc(C)nn21 (configuration not stated) | 3.5*
CCc1cc2c(=O)c(-c3nc4ccccc4[nH]3)coc2c(CN2CCC(C)CC2)c1O | 4.9*
N#C/C(=N\Nc1ccc(F)cc1)C(=O)c1ccccc1Cl | 0.3
Cn1ncc(NC(=O)Nc2cc(Cl)ccc2Cl)c1-n1cccc1 | 0.47
CCOC(=O)c1nn(-c2ccccc2)c2nc(N)cc(=O)n12 | -0.86
Nc1ccccc1SC(C[N+](=O)[O-])c1c(F)cccc1Cl (configuration not stated) | -1.8
O=C1CCCC2=C1C(c1ccc3c(c1)OCO3)n1nc(-c3cccc(Cl)c3)nc1N2 (configuration not stated) | 4.1*
FC(F)(F)c1cccc(-n2c(-c3ccccc3Cl)n[nH]c2=S)c1 | 0.14
SMILES | Dicer inh
Clc1ccc(CN2CCN(C3CCCC3)CC2)cc1 | 1.1
FC(F)(F)Oc1ccccc1NC(=S)N1CCc2c([nH]c3ccccc23)C1C(F)(F)F (configuration not stated) | -7
COc1ccc(COC(=O)C2=C(C)NC3=C(C(=O)CC(C)(C)C3)C2c2ccc(OC)cc2)cc1 (configuration not stated) | 3.5*
CC(C)c1ccc(CNc2nc3ccccc3n2CCN2CCOCC2)cc1 | 4.8*
CC(=O)OC1CCC(C(=O)O)CC1 (configuration not stated) | -0.77
Cn1c(=O)c2c(ncn2CC(=O)N2CCOCC2)n(C)c1=O | 1.4
Brc1ccc2c(c1)C1CC(c3ccccc3)=NN1C(c1cccnc1)O2 (configuration not stated) | 1
CCOC(=O)c1sc(NC(=O)C2COc3ccccc3O2)c(C(=O)OCC)c1C (configuration not stated) | 3.3*
C=C1c2cc(C)c(C)cc2NC(=O)N1c1ccccc1 | 2.9
Cc1ccccc1NC(=S)NNC(=O)c1ccccc1Cl | 0.06
CCOC(=O)C(=O)Nc1nc2c(s1)C(=O)CC(C)(C)C2 | -0.79
O=C(NNS(=O)(=O)c1ccc(-c2ccccn2)s1)Nc1cccc(Cl)c1 | 4*
COc1ccccc1C(=O)Oc1ccc2c(=O)c(Oc3ccccc3Br)coc2c1 | 2.2
Fc1ccc2[nH]c3c(c2c1)CN(Cc1ccc(Cl)cc1Cl)CC3 | -1.7
CCOC(=O)C/C(=N/Nc1ccccc1[N+](=O)[O-])OCC | -0.25
Cc1nc(C(=O)Nc2ccc3nsnc3c2)cc2c1[nH]c1ccccc12 | 1
COc1ccc(C(=O)CSC2=NCCc3ccccc32)cc1 | -0.36
CN1C(=O)C(O)(CC(=O)c2ccc(C(C)(C)C)cc2)c2ccccc21 (configuration not stated) | 0.59
CCCOc1ccc(C2c3c(oc4ccccc4c3=O)C(=O)N2c2nnc(C)s2)cc1OCC (configuration not stated) | -0.5
Cn1nc(-c2ccccc2)cc1NC(=O)Nc1ccc(OCc2ccccc2)cc1 | 0.53
CCOC(=O)C1=C(C)NC2=C(C(=O)CC(c3ccc(OC)cc3)C2)C1c1ccc(OC)cc1 (configuration not stated) | 1.3
Cc1cc(C)c(C#N)c(SCC(O)c2cccc([N+](=O)[O-])c2)n1 (configuration not stated) | -0.53
CCSC1=N/C(=C\c2cc(Br)c(OC(C)=O)c(OC)c2)C(=O)S1 | 1.7
Cc1ccc(C)c(S(=O)(=O)Nc2ccc3oc4c(c3c2)C(=O)CCC4)c1 | -1.4
Cc1ccc2nc(-c3ccc(N)cc3)[nH]c2c1 | 4*
COc1cccc(NC2SC(=O)N(c3ccccc3)C2=O)c1 (configuration not stated) | 49*
Cc1cc(OCc2nc(-c3ccccn3)no2)ccc1Br | 0.08
